Sampled rows, rich in hits. Any-hit rate of the full collection: about 12%.
Pf growth 48h: Primary qHTS for delayed death inhibitors of the malarial parasite plastid, 48 hour incubation; P. falciparum luciferase growth in erythrocytes, 48 h; Potency, µM (top dose mostly 28.7 µM), for inactives: top-dose activity change, negative = inhibition, most hits filed as inhibitors; 310,000 tested, 5.9% active; AID 504832, 2011; also: potency is read from the fitted curve at half-maximal effect; % is scaled to controls: 0 for no effect and ±100 for the full control effect
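Luminescence readout; reporter = integrated firefly luciferase in P. falciparum. RBC culture at 2% hematocrit, 0.1% parasitemia final, 37 C/5% CO2; decreased signal taken as growth inhibition.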
Pf growth 96h: Primary qHTS for delayed death inhibitors of the malarial parasite plastid, 96 hour incubation. P. falciparum luciferase reporter growth, 96 h. Potency, µM (titrated, usually from 28.7 µM), for inactives: top-dose activity change, negative = inhibition, most hits filed as inhibitors. 320,000 tested, 6.9% active; also: potency is read from the fitted curve at half-maximal effect; % is scaled to controls: 0 for no effect and ±100 for the full control effect
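96 h incubation, 37 C, 5% CO2, of luciferase-reporter P. falciparum-infected RBCs (2% hematocrit, 0.05% parasitemia final) with test compounds; endpoint luminescence.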
Sm TGR inh: qHTS Assay for the Inhibitors of Schistosoma Mansoni Peroxiredoxins; 360,000 tested, 3% active; Schistosoma mansoni thioredoxin glutathione reductase (TGR), Q962Y6; Potency, µM (highest dose often 114 µM), for inactives: at the top dose activity change, negative = inhibition, most hits filed as inhibitors; purified TGR, DTNB reduction, TNB absorbance 405 nm; also: potency is read from the fitted curve at half-maximal effect; % is scaled to controls: 0 for no effect and ±100 for the full control effect; nearly all actives have a fitted effect of over 60% in size
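TGR 20 nM + NADPH 100 uM (dispensed conc.), cpd preinc 15 min RT; start with NADPH (500 uM addition) then DTNB (15 mM addition). Kinetic TNB absorbance, 405 nm filter. Four-parameter Hill fit across titration.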
SARS PLpro yeast-1: qHTS of Yeast-based Assay for SARS-CoV PLP. S. cerevisiae expressing SARS-CoV PLpro, growth rescue. Potency, µM (titrated, usually from 32.9 µM), inactives show top-dose activity, positive = growth rescue, hits mostly activators. 330,000 tested, 0.19% active. AID 485353, 2010; calls by dose curve; also: potency is read from the fitted curve at half-maximal effect; 0% is about no effect; nearly all actives have a fitted effect of over 55% in size
SARS PLpro yeast-2: qHTS of Yeast-based Assay for SARS-CoV PLP: Hit Validation. 1,000 tested, 19% active. shares compounds with SARS PLpro yeast-1. calls only. yeast expressing SARS-CoV PLpro, growth phenotype rescue; call rule not given here
Active calls of the source: *; i = inactive; ? = inconclusive; · = not tested or not shown; + = active, no number; [ ] = remark or other dose. Unless noted, calls follow the shape of the dose curve; as a rule, active = well fitted curve in the direction sought with a large enough effect; inconclusive = small, poorly fitted or top-dose-only effect, or another doubt; inactive = no such curve, though single readings can be large; an effect the other way counts as inactive or inconclusive.

SMILES | Pf growth 48h | Pf growth 96h | Sm TGR inh | SARS PLpro yeast-1 | SARS PLpro yeast-2
CC(=O)c1cccc(NC(=O)c2cccc(S(=O)(=O)N3CCOCC3)c2)c1 | -24.1% | 13.0% | -7.3% | -0.8% | ·
Cc1ccccc1NC(=S)NC(=O)COc1ccccc1C | 13.2% | 20.1% | 0.0% | -4.7% | ·
CC(Oc1ccccc1)C(=O)Nc1c2c(nn1-c1ccccc1)CS(=O)(=O)C2 (stereo not drawn) | 14.2% | 36.7% | 2.7% | 3.0% | ·
CC1CCCC(NC(=O)NC(=O)CCl)C1C (stereo not drawn) | 0.0329µM* | 10.4µM* | 2.82µM* | ? | +
CSc1ccc(/C=N\Nc2nncn2N)cc1 | -11.9% | 35.8% | 7.9% | -6.8% | ·
COc1ccc(/C(O)=C2\C(=O)C(=O)N(Cc3ccco3)C2c2cc(OC)ccc2OC)cc1 (stereo not drawn) | ? | 32.9% | 4.8% | 1.0% | ·
Oc1c(C(c2ccc(Cl)cc2)N2CCCC2)cc(Cl)c2cccnc12 (stereo not drawn) | 3.29µM* | 1.85µM* | 3.16µM* | · | i
CCC(=O)NC(c1ccccc1OC)c1ccc2cccnc2c1O (stereo not drawn) | 4.15µM* | -4.1% | -15.9% | ? | +
N#CCCN1C(=O)C2(OCCO2)c2ccccc21 | -21.9%[0.00184 µM] | 0.9% | 9.6% | -0.1% | ·
COc1ccccc1/C=C/C=N/n1c(-c2n[nH]c3c2CCC3)n[nH]c1=S | ? | ? | 3.7% | 0.9% | ·
Cc1ccccc1NC(=O)CN1C(=O)CSc2ccc(S(=O)(=O)N3CCCCC3)cc21 | ? | -3.9% | -4.5% | 1.1% | ·
CCc1ccccc1N1C(=O)N(Cc2cc(=O)n3ccccc3n2)c2ccccc2S1(=O)=O | · | · | 5.5% | · | ·
CC(NC(=O)CN1C(=O)COc2ccc(Cl)cc21)c1ccccc1 (stereo not drawn) | · | · | 3.9% | · | ·
COC(=O)Cc1c(C)nc2nc(-c3ccc(Cl)cc3)[nH]n2c1=O | · | 9.5% | -7.4% | ? | i
O=C1c2cc(S(=O)(=O)NCCO)ccc2-c2ccc(S(=O)(=O)NCCO)cc21 | -2.8% | -93.4% | 6.7% | 0.9% | ·
CCN(C(=O)Cn1nc(Cc2cccnc2)c2ccccc2c1=O)c1ccccc1F | · | · | 3.5% | · | ·
CSCCC(=O)N1CCC(n2nccc2NC(=O)c2ccc3c(c2)OCO3)CC1 | 25.2% | 39.9% | 0.0% | -7.5% | ·
COC(=O)c1sc(NC(=S)NC(=O)c2cccc(Br)c2)nc1C | 76.1% | 32.3% | -25.9% | ? | ?
COc1ccc(NCc2cc3cc4c(cc3n(CC(=O)Nc3ccc(F)cc3F)c2=O)OCO4)cc1 | · | · | 6.4% | · | ·
Cc1cc(C)c(C)c(S(=O)(=O)N(C)C2CCN(C)CC2)c1C | ? | -13.4% | -1.3% | -2.6% | ·
CC1CCc2c(sc(NC(=O)CSc3nnc(-c4ccccc4)o3)c2C#N)C1 (stereo not drawn) | 18.4% | 287.8% | -1.8% | 5.6% | ·
CCN(Cc1ccccc1)S(=O)(=O)c1ccc(C(=O)N2CCN(c3nc4ccccc4s3)CC2)cc1 | -0.5% | -6.5% | 0.8% | 2.82µM* | i
CCC1Nc2ncnc(N3CCOCC3)c2N(Cc2ccccc2)C1=O (stereo not drawn) | ? | 28.9% | -30.6% | -0.8% | ·
Cc1ccccc1OCC(O)Cn1c(=N)n(Cc2ccccc2)c2ccccc21 (stereo not drawn) | ? | -17.4% | 5.5% | -0.3% | ·
COc1ccc(Sc2ccc(-c3nc4cnccn4c3NC3CCCCC3)cc2OC)cc1 | · | · | · | 9.0% | ·
SMILES | Pf growth 48h | Pf growth 96h | Sm TGR inh | SARS PLpro yeast-1 | SARS PLpro yeast-2
CCn1c(SCC(=O)OC)nc2cc(S(=O)(=O)N3CCOCC3)ccc21 | -13.8% | -10.0% | -0.2% | · | ·
O=C(Nc1ccc(OC(F)(F)F)cc1)c1cnccn1 | 191.9% | ? | 5.4% | 1.0% | ·
O=C(NCCc1ccc(Cl)cc1)/C(=C/c1cccnc1)NC(=O)c1ccccc1 | -2.8% | ? | -11.5% | 15.8µM* | i
Cc1ccc2oc(C(=O)Nc3c(C(=O)c4ccc(C)c(F)c4)oc4ccccc34)cc(=O)c2c1 | · | · | 2.7% | · | ·
CC(C)c1ccc(NC(=O)CN2C(=O)NC3(CCCC3)C2=O)cc1 | 16.7% | 33.5% | 0.6% | 3.55µM* | i
Cc1cccc(OC(C)C(=O)Nc2nc(-c3ccncc3)cs2)c1 (stereo not drawn) | ? | ? | 1.3% | 2.4% | ·
